Screening data as filed in PubChem BioAssay.
RORgamma inh = ROR gamma (mouse) transcription inhibition; Potency, µM (series often up to 53.6 µM), without a hit: at the highest dose activity change, negative = inhibition, hits mostly inhibitors; hit rate 5.4% among 310,000; AID 2551; Drosophila S2 Gal4-RORgamma UAS-luciferase reporter, 20 h; note: potency is the fitted concentration of half-maximal effect; nearly all actives have a fitted effect of over 60% in size
Target sequence (P51450 whole entry, looked up, the tested form may be a part): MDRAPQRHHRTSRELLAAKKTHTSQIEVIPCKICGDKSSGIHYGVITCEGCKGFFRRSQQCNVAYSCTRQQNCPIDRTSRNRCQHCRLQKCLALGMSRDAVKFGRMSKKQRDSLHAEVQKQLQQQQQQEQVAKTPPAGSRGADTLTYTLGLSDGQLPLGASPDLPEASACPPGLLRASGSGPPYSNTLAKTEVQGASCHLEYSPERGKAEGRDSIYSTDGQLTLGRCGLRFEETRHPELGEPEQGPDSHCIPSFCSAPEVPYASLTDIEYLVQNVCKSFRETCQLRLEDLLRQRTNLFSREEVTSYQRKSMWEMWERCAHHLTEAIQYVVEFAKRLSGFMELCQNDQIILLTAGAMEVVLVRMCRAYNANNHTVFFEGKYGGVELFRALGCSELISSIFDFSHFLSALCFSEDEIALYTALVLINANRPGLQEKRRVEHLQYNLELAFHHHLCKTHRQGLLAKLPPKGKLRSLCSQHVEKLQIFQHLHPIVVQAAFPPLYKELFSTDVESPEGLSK
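Read-out: Photinus luciferase luminescence; inhibitors lower reporter signal. Insect Schneider cells with Gal4-ROR gamma fusion under metallothionein promoter, UAS reporter; 700 uM final copper sulfate induction, 20 hr, ambient temperature.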
ELG1 repair inh = ELG1-dependent DNA repair inhibition; AID 504467; Potency, µM (top dose mostly 46.1 µM), without a hit: at the top dose activity change, negative = inhibition, most hits filed as inhibitors; hit rate 2.3% among 330,000; HEK293T ELG1-luciferase reporter, luminescence, 16 h; DNA damage induced by 5-fluorouridine; note: potency is the fitted concentration of half-maximal effect; nearly all actives have a fitted effect of over 55% in size
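HEK293T cells expressing luciferase-tagged ELG1 (2,000/well) received 5-Fluorouridine plus compound or DMSO for 16 hr at 37 °C. Luciferase was read by ONE-Glo luminescence after 30 min at room temperature.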
Gal4-VP16 FLuc = counter-screen for ROR gamma inhibitors: Gal4-VP16 reporter; Drosophila S2 Gal4-VP16 UAS-luciferase, luminescence, 20 h; Potency, µM (highest dose often 53.6 µM), without a hit: at the top dose activity, negative = inhibition, most hits filed as inhibitors; hit rate 3.5% among 310,000;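 note: Gal4-VP16 expression switched on by copper sulfate through the metallothionein promoter; potency is the fitted concentration of half-maximal effect; nearly all actives have a fitted effect of over 50% in size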
IL-1B inflam inh = inflammasome signaling inhibition, IL-1 beta readout; THP-1 LPS/ATP IL-1B secretion, AlphaLISA, 16 h; active compounds read low; activity change, % at 57.5 µM; hit rate 4.7% among 360,000; in the data active = activity change below about -50%; inconclusive = mostly about -30% to -49%
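THP-1 cells pretreated 1 hr with compounds (up to 57.5 uM final), then stimulated with LPS (250 ng/mL final) plus ATP (1.25 mM final); secreted IL-1B measured by AlphaLISA after 16 hr, decreased signal indicating inhibition.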
TDP1 cell CPT = growth inhibition of DT40 Tdp1-/-;hTDP1 cells with camptothecin (screen for TDP1 inhibitors); chicken DT40 Tdp1-/-;hTDP1 cells + 20 nM CPT, ATP luminescence, 48 h; Potency, µM (doses to about 46.2 µM), for the others: at the highest dose activity change, negative = growth inhibition, most hits filed as inhibitors; AID 686979; hit rate 12% among 420,000; note: potency is the fitted concentration of half-maximal effect; nearly all actives have a fitted effect of over 55% in size
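Chicken DT40 Tdp1-/- cells stably complemented with human TDP1 were seeded at 400 cells/well in medium containing 20 nM camptothecin, exposed to pin-transferred compounds, and grown at 37 °C for at least 48 hr. Viability was read as ATP luminescence.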
TDP1 cell noCPT = qHTS for Inhibitors of human tyrosyl-DNA phosphodiesterase 1 (TDP1): qHTS in cells in absence of CPT; DT40 Tdp1-/- hTDP1 cells, no CPT, ATP luminescence, 48 h; Potency, µM (doses to about 46.2 µM), for the others: at the highest dose activity change, negative = growth inhibition, hits mostly inhibitors; hit rate 15% among 420,000; AID 686978, 2013; note: potency is the fitted concentration of half-maximal effect; nearly all actives have a fitted effect of over 55% in size
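Camptothecin absent (DMSO only). Human TDP1-complemented DT40 knockout cells, 400 cells/well, 37 °C for minimum 48 hr; ATP measured via CellTiter-Glo, 30 min dark incubation, luminescence.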
Numbers without * were called inactive; ? = inconclusive; . = no result shown. A selection: hits, their analogues and other compounds. The true share with any hit is near 21%. Unless noted, calls come from the whole dose curve; as a rule, active = well fitted curve in the direction sought with a large enough effect; inconclusive = small, poorly fitted or top-dose-only effect, or another doubt; inactive = no such curve, though single readings can be large; an effect the other way counts as inactive or inconclusive. % is set by controls: 0 for no effect and ±100 for the full control effect.

SMILES | RORgamma inh | ELG1 repair inh | Gal4-VP16 FLuc | IL-1B inflam inh | TDP1 cell CPT | TDP1 cell noCPT
Cc1c(-c2nc(N)nc(Nc3ccccc3)n2)oc2ccccc12 | 5% | ? | -29% | ? | ? | 16µM*
CCc1ccc2oc(-c3ccc(C)c(NC(=O)COc4ccccc4Cl)c3)nc2c1 | . | . | . | . | -9% | ?
COc1ccccc1N1CCN(C(=O)c2cccc(S(=O)(=O)NCc3cccnc3)c2)CC1 | . | ? | . | 14 | 16µM* | ?
COc1cccc(/C=N/NC(=O)CNC(=O)c2ccncc2)c1O | 16µM* | -15% | ? | 1 | ? | ?
Cc1ccc(CSc2nc3ccncc3[nH]2)cc1 | 7.9µM* | ? | 7.9µM* | -17 | ? | 15µM*
COc1cccc(NC(=O)C2(C)CCN2C(=O)Cc2cccc3ccccc23)c1 (stereo unspecified) | . | . | . | -8 | ? | ?
Cc1ccc(C)c(NC(=O)c2cc(-c3cccnc3)nc3ccccc23)c1 | 5% | ? | 9% | 13 | ? | ?
COc1cc(O)c(C(CCN2CCOCC2)c2ccc(N(C)C)cc2)c(OC)c1 (stereo unspecified) | -1% | 0% | 2% | -13 | 15µM* | ?
CCOc1c(Br)cc(C(=O)OCC(=O)N2CCc3ccccc3C2)cc1OC | . | ? | . | -8 | ? | 26µM*
O=C(Nc1ccc2c(c1)oc1ccc(S(=O)(=O)N3CCCC3)cc12)C1CC1 | 12% | 16µM* | -5% | -57* | ? | ?
Cc1ccc(CN(C(=O)CNC(=O)c2cccs2)C(C(=O)NCC2CCCO2)c2ccccc2)cc1 (stereo unspecified) | ? | 9.2µM* | ? | -7 | ? | ?
CSc1ccc(CNC(=O)C2CCC(=O)N(CCc3ccc(Cl)cc3)C2)cc1 (stereo unspecified) | . | . | . | -28 | -62% | ?
COc1cccc(-n2ccnc2SCC(=O)N2CCCc3ccccc32)c1 | -13% | 12% | 2% | ? | ? | ?
CN1C2CCC1/C(=C\c1ccc(F)cc1)C(=O)/C2=C/c1ccc(F)cc1 | -25% | 18µM* | 11% | -87* | 21µM* | 16µM*
c1ccc(CN2CCN(Cc3c[nH]c4ccccc34)CC2)cc1 | 7% | -22% | -5% | -16 | 2.1µM* | 10µM*
CC(=O)CSc1nc(N)c(C#N)c(-c2cccs2)c1C#N | 28% | ? | 3% | 9 | 21µM* | 13µM*
CC1CCN(C(=O)c2cc3c(=O)n(C)c4ccccc4c3s2)CC1 | . | . | . | . | 12µM* | ?
CC(C)c1nnc(NC(=O)CCc2ccccc2)s1 | -3% | 28% | 1% | -2 | 3% | 10%
CCOc1ccccc1NC(=O)N1CCc2c(sc(C)c2CC)C1c1ccccc1 (stereo unspecified) | . | . | . | . | ? | 15µM*
O=C(N/N=C/c1cccnc1)c1ccc([N+](=O)[O-])cc1Cl | -33% | 13% | 2% | 7 | -5% | 2%
O=C(/C=C/C=C/c1ccccc1)c1ccco1 | 26% | 0% | 4% | ? | ? | 18µM*
Cc1cccc(C)c1-n1nnnc1C(c1ccnc2ccccc12)N1CCN(C(=O)OCc2ccccc2)CC1 (stereo unspecified) | . | . | . | 12 | ? | 16µM*
Oc1cccc(Nc2nc(O)c(/C=C3\C=Nc4ccccc43)s2)c1 | ? | ? | ? | 83 | ? | ?
CSc1ncnc2c1ncn2CCCNCCc1ccccn1 | . | . | . | -3 | 6% | 7%
O=C(NCCCN1C(=O)c2ccccc2C1=O)OCc1ccccc1 | . | . | . | -1 | 5% | -7%
SMILES | RORgamma inh | ELG1 repair inh | Gal4-VP16 FLuc | IL-1B inflam inh | TDP1 cell CPT | TDP1 cell noCPT
CCOC(=O)N/N=C(\C)c1ccc(C)c([N+](=O)[O-])c1 | 38% | ? | -3% | -6 | -23% | ?
CC(=O)c1cnc2c(-c3ccccc3)c(-c3ccccc3)nn2c1C | -30% | -11% | -4% | 39 | -2% | -6%
CC1CCC(NC(=O)C2(C)Cc3ccccc3C(=O)N2Cc2ccccc2Cl)CC1 (stereo unspecified) | . | . | . | . | ? | 23µM*
COc1cc(/C=C/c2nc3cc(Cl)ccc3c(=O)n2-c2ccc(C)cc2C)cc(OC)c1OC | . | . | . | . | 16µM* | ?
CCC[C@@H](CN1CCC[C@H]1CN1C(N)=NC[C@@H]1Cc1ccccc1)N1C[C@@H]([C@H](C)CC)N(CCCC2CCCC2)C1=N | . | ? | . | -96* | 10µM* | 8.2µM*
O=C(COc1ccccc1)NCC(=O)N/N=C/c1ccc(Br)cc1 | 4% | 2% | -4% | -7 | -19% | -11%
CCOc1ccc(OCC)c(S(=O)(=O)n2ccnc2C)c1 | 2% | 0% | -7% | 0 | -13% | -12%
COc1ccc(C(=O)CC(SCC(NC(C)=O)C(=O)O)c2ccc(Cl)cc2)cc1OC (stereo unspecified) | ? | ? | 19% | -88* | 15µM* | ?
O=C(CN1C(=O)c2ccccc2C1=O)c1ccccc1 | 3% | ? | -7% | -5 | 0% | -1%
CS(=O)(=O)/C(C#N)=C\c1cnc(S(=O)(=O)c2ccccc2)s1 | 10µM* | 24% | 7.9µM* | . | . | .
O=C(C[n+]1cccc2cccc(O)c21)c1ccccc1 | . | . | . | . | ? | -12%
CCNc1nc(NC(C)CC)nc(ON=C(C)C)n1 (stereo unspecified) | 14µM* | 9% | -20% | 2 | 2% | 6%
CS(=O)(=O)N1CCc2cc(-c3csc(NC(=O)Cc4cccs4)n3)ccc21 | 17% | 5.8µM* | ? | -65* | 13µM* | 8.2µM*
CCC(CC)c1nnc(NC(=O)CCS(=O)(=O)Cc2ccccc2)s1 | 10% | -3% | -16% | -18 | ? | 15µM*
N#Cc1c(Cl)nc(N/N=C/c2ccccc2)c(Cl)c1Cl | 8.9µM* | 8% | 5µM* | -18 | 9% | 0%
